# Source: PubChem BioAssay (several laboratories)
# Only some compounds are listed: those with a hit (about 3.5% of all), similar ones and a draw of the others.
# Mtb FBA inh: inhibits M. tuberculosis FBA enzyme | purified M. tuberculosis FBA, fluorescence read-out | hit rate 2.3% among 360,000 | P9WQA3 | inhibition, % at 1 µM; in the data active = inhibition above about 27%;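 also: 0% = vehicle and 100% = reference inhibitor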
# Mtb bLac sens: beta-lactam sensitization of Mtb H37Rv; M. tuberculosis H37Rv growth with meropenem, percent inhibition; inhibition, % at 25 µM; hit rate 0.27% among 330,000;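 also: growth measured after seven days incubation then overnight dye step; 0% = bacteria only wells and 100% = bacteria with antibiotic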
# GDH-TPI counter-1: counter-screen for M. tuberculosis FBA inhibitors: GDH-TPI coupled enzymes; GDH-TPI coupled enzyme counterscreen, NADH absorbance; inhibition, % at 4.8 µM; hit rate 1.2% among 360,000; AID 588335; in the data active = inhibition above about 30%;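 also: 0% = DMSO wells and 100% = wells lacking the enzyme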
# Rv3671c protease: Rv3671c (M. tuberculosis) protease inhibition | P9WHR9 | inhibition, % at 5.96 µM | hit rate 0.048% among 320,000 | AID 2606; in the data active = inhibition above about 38%;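 also: extracellular domain of Rv3671c used as enzyme; 0% = enzyme with DMSO and 100% = no enzyme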
# Mtb UGM inh: blocks M. tuberculosis UGM enzyme. purified UGM, fluorescence polarization probe displacement. inhibition, % at 10 µM. hit rate 0.06% among 320,000. AID 504406; in the data active = inhibition above about 10%, passing the limit was not always enough; inconclusive = no clear call, values can overlap the other calls
# Target sequence (P9WIQ1 whole entry, looked up): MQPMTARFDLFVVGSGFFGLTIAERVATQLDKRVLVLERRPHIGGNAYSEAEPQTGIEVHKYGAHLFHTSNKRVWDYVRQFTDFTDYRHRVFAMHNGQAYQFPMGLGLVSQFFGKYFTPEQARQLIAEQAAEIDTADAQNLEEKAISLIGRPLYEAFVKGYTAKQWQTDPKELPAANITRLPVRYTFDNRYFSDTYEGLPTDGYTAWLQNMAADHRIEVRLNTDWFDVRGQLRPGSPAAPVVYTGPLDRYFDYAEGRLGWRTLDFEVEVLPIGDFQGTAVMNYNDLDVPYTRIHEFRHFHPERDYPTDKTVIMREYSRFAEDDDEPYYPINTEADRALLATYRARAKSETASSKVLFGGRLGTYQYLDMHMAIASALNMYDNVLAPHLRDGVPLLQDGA
# Mtb FBA confirm: Mtb FBA inhibition, confirmed | shares compounds with Mtb FBA inh | purified M. tuberculosis FBA, fluorescence read-out | inhibition, % at 1 µM | hit rate 78% among 5,600; in the data active = inhibition above about 27%;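 also: 0% = vehicle wells and 100% = reference inhibitor wells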
# GDH-TPI counter-2: GDH-TPI inhibition counter-screen for FBA inhibitors; GDH-TPI coupled enzyme counterscreen, fluorescence; hit rate 81% among 5,600; inhibition, % at 1 µM; AID 652141; shares compounds with Mtb FBA inh; in the data active = inhibition above about 10%
# GDH-TPI dose: GDH-TPI dose response counter-screen for Mtb FBA. shares compounds with Mtb FBA inh. GDH-TPI coupled enzyme assay, fluorescence, artifact counterscreen. IC50, µM. hit rate 79% among 170
# * = called active by the depositor; ? = inconclusive; nt = no result shown; + = active, no number. Unless noted, no rule for the calls is given here.
SMILES,Mtb FBA inh,Mtb bLac sens,GDH-TPI counter-1,Rv3671c protease,Mtb UGM inh,Mtb FBA confirm,GDH-TPI counter-2,others
Cn1c(=O)c2cc(NC(=O)NCc3ccc(Cl)cc3Cl)ccc2n1Cc1ccc(F)cc1,89*,nt,11,nt,nt,+,165*,
COc1ccccc1C(=O)N=Nc1c(O)[nH]c2ccc([N+](=O)[O-])cc12,-1,nt,18,nt,nt,nt,nt,
CCCc1ccc(C(=O)CCC(=O)NNC(=O)c2ccncc2)cc1,0,97,5,-4,3,nt,nt,
COc1ccccc1C(=O)C1CCCN(C(=O)c2cnn(C(C)C)c2)C1 (stereo not given),-1,-5,-3,-7,-1,nt,nt,
COc1ccc(Cn2c3ccc(OC)cc3c3nc4ccccc4nc32)cc1,-3,10,8,7,2,nt,nt,
Cc1oc2c(CN3CCOCC3)c(O)ccc2c(=O)c1-c1ccccc1,98*,7,24,-8,-1,+,+,
Cc1cccc(NC(=O)CSc2nnc(NC(=O)c3ccco3)s2)c1,-2,-11,18,3,-2,nt,nt,
CC1(C)CC(=O)C2=C(C1)N(CCN1CCOCC1)C1=C(C(=O)CC(C)(C)C1)C2c1ccc(Cl)cc1,36*,-6,10,12,0,15,4,GDH-TPI dose=4.6*
O=c1c(Cl)c(O)c2cccc3c4ccccc4n1c23,85*,-2,15,3,-1,86*,64*,
Cc1ccc(S(=O)(=O)N2CCC(C(=O)Nc3ccncc3)CC2)cc1,0,0,-7,12,-1,nt,nt,
c1cnc2cc(-c3ccsc3)ncc2c1,29*,-4,15,0,0,8,5,
Cc1cccc(N(Cc2ccccc2)C(=O)CSC(C)C(=O)Nc2cc(C)on2)c1 (stereo not given),-1,2,2,-2,3,nt,nt,
CCN(C(=O)COC(=O)c1cc(-c2cccs2)nc2ccccc12)C1CCS(=O)(=O)C1 (stereo not given),72*,-4,16,-2,-2,45*,45*,
CC(C)(C)OC(=O)NCCC(=O)N/N=C/c1ccc2ncccc2c1,2,3,3,-5,1,nt,nt,
O=C(/C=C/c1cccc([N+](=O)[O-])c1)N1CCOCC1,-3,-3,4,0,1,nt,nt,
Cc1cccc(C(=O)O)c1O,38*,nt,1,nt,nt,87*,52*,
CC1=Nc2ccc(C)c3nc(C)cc(c23)N1c1ccc(C)cc1,30*,10,-7,4,-1,60*,38*,
CC1(C)Cc2nc(N3CCOCC3)c(C#N)cc2CO1,49*,1,-3,-2,2,37*,35*,
CC(=O)N(C(C)=O)c1ncnc2c1c(-c1ccc(Cl)cc1)nn2C(C)(C)C,50*,1,-2,1,2,-1,1,
O=C(Nc1ccc(N2CCOCC2)cc1)C1CCN(S(=O)(=O)c2ccccc2F)CC1,37*,-10,3,3,0,26,19*,
S=c1nc(-c2ccccc2)n(-c2ccccc2)[nH]1,5,-1,-6,-4,1,nt,nt,
CN1CCc2c(sc(/N=C/c3cccs3)c2C(N)=O)C1,24,91,26,6,0,nt,nt,
Cc1cccn2c(=O)c3cc(C(=O)NCCc4ccccc4)c(=N)n(Cc4ccco4)c3nc12,30*,89,-2,-12,6,+,+,
CCn1c(SCC(=O)Nc2ccc(N3CCOCC3)cc2)nnc1-c1ccncc1,1,-3,-5,-6,0,nt,nt,
CCCCOc1ccc(N(CC(=O)NCCOC)C(=O)CCC(=O)Nc2ccccn2)cc1,0,-1,7,-4,5,nt,nt,
SMILES,Mtb FBA inh,Mtb bLac sens,GDH-TPI counter-1,Rv3671c protease,Mtb UGM inh,Mtb FBA confirm,GDH-TPI counter-2,others
COC(=O)c1cn(-c2ccccc2)nc1-c1ccccc1,36*,0,-8,-5,-3,73*,56*,
COc1cccc2c1cc1c(=O)n(CC(=O)NC3CCCCC3)nc(C)n12,3,4,9,5,-2,nt,nt,
Cc1cccn2c(=O)c3cc(C(=O)NC4CCCCCC4)sc3nc12,27,1,4,0,-2,nt,nt,
CCCCOc1ccc(/C=C/C(=O)Nc2ccc(C(N)=O)cc2)cc1,-1,3,16,-15,0,nt,nt,
COc1ccc(-c2cc3ccc(OCC(C)=O)cc3oc2=O)cc1OC,1,5,17,-8,1,nt,nt,
Cc1cc(N2CCOCC2)nc2ccc(NC(=O)CCC(=O)N3CCN(c4ccccc4F)CC3)cc12,50*,-4,16,5,1,76*,55*,
CNc1ccccc1C(=O)OCC(=O)N1CCN(c2ccc(OC)cc2)CC1,73*,2,5,-2,-2,0,-5,
O=C(Cn1cnc(Cl)c1Cl)c1ccc(F)cc1,8,-7,-5,-8,0,nt,nt,
O=C1NC(c2ccco2)Nc2ccccc21 (stereo not given),43*,-3,2,1,-1,57*,49*,
O=C(NC1CCN(C(=O)c2ccccc2Br)CC1)c1ccccc1,2,3,6,4,0,nt,nt,
O=C(CSc1ccc(Cl)cc1)Nc1cccc(-c2nc3ccccc3[nH]2)c1,35*,1,17,-30,nt,+,+,
O=C(COc1ccc2ccc(=O)oc2c1)NC1CCCCC1,32*,3,32*,3,0,105*,74*,
CCN(CC)CCN1C(=O)c2ccccc2NC1c1ccc(Br)cc1 (stereo not given),84*,-7,10,-5,2,121*,101*,
O=c1oc(-c2cccs2)nc2ccc(Br)cc12,-1,13,4,-2,-1,nt,nt,
O=C(CN1C(=O)CCSc2ccc(S(=O)(=O)N3CCCC3)cc21)NCc1ccccc1Cl,0,4,-3,-6,0,nt,nt,
CN(C)c1oc(/C=C/c2ccccc2)nc1C#N,nt,-1,24,4,1,nt,nt,
COc1cc(C2Oc3ccccc3C=C2[N+](=O)[O-])cc(OC)c1OC (stereo not given),-2,nt,16,nt,nt,nt,nt,
